From PubChem BioAssay (EPA / NIEHS)
Calls of active or inactive are those of the source. How the source made its calls: active means hit-call score of the fitted dose curve at least 0.9, where 1 is the maximum; inactive means score below 0.9.

Tests used:
Settings in all cases: mRNA level, 48 h; actives raise or lower the signal
[1] = read-out: Intercellular Adhesion Molecule 1 (ICAM1), ICAM1 (gene 3383); test: LTEA_HepaRG_ICAM1: Life Technologies and Expression Analysis (LTEA) Assay for Intercellular Adhesion Molecule 1 (ICAM1) using HepaRG (AID 2283507)
How it was run: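 HepaRG, 48 h exposure, 8-pt half-log series from 100 uM, 0.5% DMSO vehicle, duplicates. Readout: TaqMan qRT-PCR mRNA, housekeeping-normalized (ACTB/GAPDH/POLR2A). Bidirectional curve fit vs DMSO baseline.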

[2] = read-out: Insulin-like growth factor-binding protein 1 (IGFBP1), IGFBP1 (gene 3484); test: LTEA_HepaRG_IGFBP1: Life Technologies and Expression Analysis (LTEA) Assay for Insulin-like growth factor-binding protein 1 (IGFBP1) using HepaRG (AID 2283508)
How it was run: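 qRT-PCR mRNA read-out (TaqMan, Fluidigm array), normalised to three housekeeping genes; HepaRG cells, 48 h exposure, 8-pt half-log series from 100 uM, 0.5% DMSO vehicle; bidirectional curve fit vs DMSO baseline.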

[3] = read-out: Interleukin 6 (IL6), IL6 (gene 3569); test: LTEA_HepaRG_IL6: Life Technologies and Expression Analysis (LTEA) Assay for Interleukin 6 (IL6) using HepaRG (AID 2283509)
How it was run: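 HepaRG, ~100,000 cells/well, 48 h pre-culture; serum-free induction medium; cmpd 8-pt half-log from 100 uM, 0.5% DMSO, duplicate, 48 h. Lysis in RLT, TaqMan qRT-PCR; gain or loss vs DMSO.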

[4] = read-out: Interleukin 6 Receptor (IL6R), IL6R (gene 3570); test: LTEA_HepaRG_IL6R: Life Technologies and Expression Analysis (LTEA) Assay for Interleukin 6 Receptor (IL6R) using HepaRG (AID 2283510)
How it was run: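 Concentration-response in human liver HepaRG cells: eight concentrations from 100 uM downward by half-logs, 48 h exposure, 0.5% DMSO vehicle. IL6R mRNA change measured by qRT-PCR and fitted in both directions relative to vehicle.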

[5] = read-out: Potassium channel subfamily K member 1 (KCNK1), KCNK1 (gene 3775); test: LTEA_HepaRG_KCNK1: Life Technologies and Expression Analysis (LTEA) Assay for Potassium channel subfamily K member 1 (KCNK1) using HepaRG (AID 2283511)
How it was run: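 Gain or loss of KCNK1 mRNA is the read-out, quantified by qRT-PCR against three housekeeping genes after 48 h chemical treatment of human HepaRG liver cells. Concentrations ran from 100 uM downward in half-log steps, vehicle 0.5% DMSO.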

[6] = read-out: Keratin 19 (KRT19), KRT19 (gene 3880); test: LTEA_HepaRG_KRT19: Life Technologies and Expression Analysis (LTEA) Assay for Keratin 19 (KRT19) using HepaRG (AID 2283512)
How it was run: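 HepaRG, 48 h chemical exposure, 8-pt half-log CRC from 100 uM, 0.5% DMSO vehicle, duplicates. Readout: TaqMan qRT-PCR of KRT19 mRNA, housekeeping-normalized (ACTB/GAPDH/POLR2A). Bidirectional fit vs DMSO baseline.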

[7] = read-out: JUN Transcription Factor, JUN (gene 3725); test: LTEA_HepaRG_JUN: Life Technologies and Expression Analysis (LTEA) Assay for JUN Transcription Factor using HepaRG (AID 2283513)
How it was run: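 Human HepaRG liver cells receive test chemicals in 0.5% DMSO for 48 h across an eight-point range topping at 100 uM. Expression changes in JUN are scored in both directions against the DMSO vehicle.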

[8] = read-out: Lipase C (LIPC), LIPC (gene 3990); test: LTEA_HepaRG_LIPC: Life Technologies and Expression Analysis (LTEA) Assay for Lipase C (LIPC) using HepaRG (AID 2283514)
How it was run: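 Read-out is LIPC transcript level by TaqMan qRT-PCR, normalized to three housekeeping genes, after 48 h chemical treatment of human HepaRG liver cells. Curves span eight concentrations topping at 100 uM; activity in either direction scored relative to 0.5% DMSO.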

[9] = read-out: Lipoprotein lipase (LPL), LPL (gene 4023); test: LTEA_HepaRG_LPL: Life Technologies and Expression Analysis (LTEA) Assay for Lipoprotein lipase (LPL) using HepaRG (AID 2283515)
How it was run: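 Read-out is LPL transcript level by qRT-PCR, normalized to three housekeeping genes and fitted bidirectionally against the DMSO control. Human HepaRG cells received chemicals for 48 h at up to 100 uM.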

[10] = read-out: MicroRNA 122 (MIR122), gene 406906; test: LTEA_HepaRG_MIR122: Life Technologies and Expression Analysis (LTEA) Assay for MicroRNA 122 (MIR122) using HepaRG (AID 2283516); further: the transcript read is the microRNA miR-122
How it was run: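 HepaRG, 48 h exposure, 8-pt half-log from 100 uM, 0.5% DMSO; TaqMan qRT-PCR; bidirectional fit vs DMSO.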

[11] = read-out: matrix metalloproteinase-10 (MMP10), MMP10 (gene 4319); test: LTEA_HepaRG_MMP10: Life Technologies and Expression Analysis (LTEA) Assay for matrix metalloproteinase-10 (MMP10) using HepaRG (AID 2283517)
How it was run: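 Gain or loss of MMP10 mRNA is fitted relative to the 0.5% DMSO vehicle. The human hepatic line HepaRG receives a 48-hour serum-free exposure, in duplicate, with a maximum concentration of 100 uM.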

[12] = read-out: MYC, MYC (gene 4609); test: LTEA_HepaRG_MYC: Life Technologies and Expression Analysis (LTEA) Assay for MYC using HepaRG (AID 2283518)
How it was run: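 qRT-PCR read-out of MYC transcript (Fluidigm TaqMan, housekeeping-normalized) after 48 h chemical exposure of HepaRG cells; eight concentrations, top 100 uM, half-log steps. Bidirectional curve fitting against 0.5% DMSO vehicle baseline.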

[13] = read-out: matrix metalloproteinase-3 (MMP3), MMP3 (gene 4314); test: LTEA_HepaRG_MMP3: Life Technologies and Expression Analysis (LTEA) Assay for matrix metalloproteinase-3 (MMP3) using HepaRG (AID 2283519)
How it was run: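 HepaRG, human; 48 h dosing, 8 conc. (max 100 uM, half-log), duplicate, 0.5% DMSO. Readout: MMP3 transcript by Fluidigm TaqMan qRT-PCR, ACTB/GAPDH/POLR2A-normalised. Gain or loss fitted vs DMSO.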

[14] = read-out: Paternally Expressed 10 (PEG10), PEG10 (gene 23089); test: LTEA_HepaRG_PEG10: Life Technologies and Expression Analysis (LTEA) Assay for Paternally Expressed 10 (PEG10) using HepaRG (AID 2283520);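 on AC50: PEG10 transcript by qRT-PCR normalised to ACTB GAPDH and POLR2A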
How it was run: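 Chemicals tested on HepaRG cells for 48 h, highest concentration 100 uM. PEG10 expression assessed by qRT-PCR relative to DMSO control.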

[15] = read-out: Nuclear factor NF-kappa-B p105 subunit (Homo sapiens) (UniProt P19838); test: LTEA_HepaRG_NFKB1: Life Technologies and Expression Analysis (LTEA) Assay for Nuclear Factor Kappa B Subunit 1 (NFKB1) using HepaRG (AID 2283521)
How it was run: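 Differentiated human HepaRG cells in serum-free induction medium with 0.5% DMSO were exposed for 48 h to eight half-log concentrations, top 100 uM, in duplicate. NFKB1 mRNA measured by Fluidigm TaqMan qRT-PCR, normalised to ACTB, GAPDH and POLR2A; bidirectional fit versus DMSO.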

[16] = read-out: Protein phosphatase 2A (PPP2R4), PTPA (gene 5524); test: LTEA_HepaRG_PPP2R4: Life Technologies and Expression Analysis (LTEA) Assay for Protein phosphatase 2A (PPP2R4) using HepaRG (AID 2283522)
How it was run: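 Gene-expression endpoint in HepaRG hepatic cells: 48 h treatment across eight half-log concentrations up to 100 uM in 0.5% DMSO. PPP2R4 mRNA by qRT-PCR, normalized to three endogenous control genes.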

[17] = read-out: Phosphatase and tensin (PTEN), PTEN (gene 5728); test: LTEA_HepaRG_PTEN: Life Technologies and Expression Analysis (LTEA) Assay for Phosphatase and tensin (PTEN) using HepaRG (AID 2283523)
How it was run: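 Read-out is PTEN transcript level by multiplexed TaqMan qRT-PCR after 48 h chemical treatment of human HepaRG cultures in serum-free induction medium. Concentrations spanned 100 uM downward in half-log steps, 0.5% DMSO throughout; activity fitted in both directions against vehicle.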

[18] = read-out: solute carrier (SLC22A1), SLC22A1 (gene 6580); test: LTEA_HepaRG_SLC22A1: Life Technologies and Expression Analysis (LTEA) Assay for solute carrier (SLC22A1) using HepaRG (AID 2283524)
How it was run: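 HepaRG (human liver line), 48 h dosing in serum-free induction medium; 8 conc., half-log down from 100 uM, 0.5% DMSO vehicle, duplicates. Endpoint: SLC22A1 mRNA, qRT-PCR, housekeeping-normalized; gain/loss fit vs DMSO.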

[19] = read-out: Pyruvate Dehydrogenase Kinase 4 (PDK4), PDK4 (gene 5166); test: LTEA_HepaRG_PDK4: Life Technologies and Expression Analysis (LTEA) Assay for Pyruvate Dehydrogenase Kinase 4 (PDK4) using HepaRG (AID 2283525)
How it was run: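 In this multiplexed human HepaRG expression assay, cells are treated 48 h with test chemicals across an eight-point range starting at 100 uM. PDK4 mRNA changes, normalized to ACTB/GAPDH/POLR2A, are fitted in both directions relative to vehicle.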

[20] = read-out: NAD(P)H dehydrogenase [quinone] 1 (NQO1), NQO1 (gene 1728); test: LTEA_HepaRG_NQO1: Life Technologies and Expression Analysis (LTEA) Assay for NAD(P)H dehydrogenase [quinone] 1 (NQO1) using HepaRG (AID 2283526)
How it was run: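 Human HepaRG hepatic cells received chemicals for 48 h in serum-free induction medium with 0.5% DMSO, up to 100 uM. Expression was assessed by TaqMan qRT-PCR against housekeeping controls and fitted bidirectionally against DMSO.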

Measured: AC50

Chain of Nuclear factor NF-kappa-B p105 subunit (Homo sapiens) (P19838 whole entry, looked up): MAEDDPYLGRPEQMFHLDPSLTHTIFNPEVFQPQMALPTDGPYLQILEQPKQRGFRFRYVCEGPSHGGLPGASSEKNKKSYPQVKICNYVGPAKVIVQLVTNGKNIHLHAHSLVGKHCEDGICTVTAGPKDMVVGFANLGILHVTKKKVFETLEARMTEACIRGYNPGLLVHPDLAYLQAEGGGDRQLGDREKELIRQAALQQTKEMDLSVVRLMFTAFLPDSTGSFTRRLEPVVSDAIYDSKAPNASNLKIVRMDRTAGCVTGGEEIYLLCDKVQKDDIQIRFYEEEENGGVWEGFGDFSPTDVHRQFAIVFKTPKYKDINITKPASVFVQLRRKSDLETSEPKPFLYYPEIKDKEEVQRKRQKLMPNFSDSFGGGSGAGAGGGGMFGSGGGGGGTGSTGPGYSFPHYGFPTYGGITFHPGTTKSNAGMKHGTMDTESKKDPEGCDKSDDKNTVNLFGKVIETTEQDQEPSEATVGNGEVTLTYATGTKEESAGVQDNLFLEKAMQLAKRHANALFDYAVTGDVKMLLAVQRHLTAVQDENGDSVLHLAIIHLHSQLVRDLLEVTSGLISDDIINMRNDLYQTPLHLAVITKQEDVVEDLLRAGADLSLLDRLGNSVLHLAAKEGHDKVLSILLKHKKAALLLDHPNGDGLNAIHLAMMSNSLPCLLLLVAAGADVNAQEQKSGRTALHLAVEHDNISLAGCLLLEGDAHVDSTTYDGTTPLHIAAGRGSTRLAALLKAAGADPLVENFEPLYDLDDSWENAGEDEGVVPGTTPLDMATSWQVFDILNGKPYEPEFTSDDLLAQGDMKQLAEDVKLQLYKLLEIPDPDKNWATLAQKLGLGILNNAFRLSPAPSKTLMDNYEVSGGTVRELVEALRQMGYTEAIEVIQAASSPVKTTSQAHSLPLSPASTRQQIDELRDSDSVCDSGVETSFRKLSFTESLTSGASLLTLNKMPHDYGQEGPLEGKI

CC(C)[C@H](C(=O)O[C@H](C#N)c1cccc(Oc2ccccc2)c1)c1ccc(Cl)cc1
active: [13] 50 µM | [14] 30.3 µM
not listed: [20]
inactive: all other assays above

CC1(C(=O)Nc2ccc(O)c(Cl)c2Cl)CCCCC1
not listed: [20]
inactive: all other assays above

CCOC(=O)CC(SP(=O)(OC)OC)C(=O)OCC (stereo unspecified)
active: [19] 22 µM
not listed: [20]
inactive: all other assays above

CNC(=O)ON=C(C)SC
not listed: [13] | [20]
inactive: all other assays above

COP(=O)(OC)C(O)C(Cl)(Cl)Cl (stereo unspecified)
not listed: [20]
inactive: all other assays above

CCOP(=S)(OCC)Oc1ccc2c(C)c(Cl)c(=O)oc2c1
active: [2] 21.5 µM | [6] 29.4 µM | [8] 74.7 µM | [10] 50 µM | [12] 50 µM | [14] 13.2 µM | [18] 70 µM | [19] 0.837 µM
not listed: [15]
inactive: all other assays above

COP(=O)(NC(C)=O)SC (stereo unspecified)
not listed: [15] | [20]
inactive: all other assays above
